Experimental data as given in PubChem BioAssay AID1345083 (National Center for Advancing Translational Sciences (NCATS), 2018).
The whole screen tested about 94,000 compounds, of which about 6,200 (6.6%) were called active. Not shown: some 31% with an inconclusive outcome. What follows is part of a selection rich in actives, with near analogues and random picks from the rest. A number with no mark means an inactive call. Calls come from the whole dose curve; as a rule, active = well fitted inhibition curve with a large enough effect; inconclusive = small, poorly fitted or top-dose-only effect; inactive = flat fitted curve, though single readings scatter.

Assay: Cytotoxic Profiling in HEK 293 Cell Line of Diverse Libraries Using Quantitative High-Throughput Screening; note: nearly all actives have a fitted effect of over 60% in size
Conditions: HEK 293 viability, ATP luminescence (CellTiter-Glo), 48-72 h; series mostly up to 115 µM; activity change, negative = cytotoxicity: at the top concentration
How it was run: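 HEK 293 seeded at 250 cells/well receive compound via pintool. After 48 or 72 hr at 37 degree Celsius, 5% CO2 and 95% humidity, CellTiter-Glo is dispensed and luminescence read following 10 min at room temperature.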
% is set by controls: 0 for no effect and ±100 for the full control effect; potency is the fitted concentration of half-maximal effect.

SMILES	activity change, negative = cytotoxicity	Potency	outcome
c1cncc(CN2CC(Oc3ccc4c(c3)OCO4)C2)c1	–	–	inactive [at 172 µM]
Cc1ccc(C(=O)N2CCCC(C(=O)NCc3ccccc3)CCNC(=O)CC2)s1 (configuration not stated)	-11.4%	–	–
COCCCNc1cc(-c2ccsc2)nc2c(C)noc12	-25.3% [at 172 µM]	–	–
CCn1nc(C)cc1C(=O)N1C[C@H]2OC(=O)N(CCCN3CCOCC3)[C@H]2C1	-26.4%	–	–
CCOc1ccc(CN2CCN(CC(N)=O)CC2CCO)cc1 (configuration not stated)	-4.27%	–	–
CCNC(=O)C1(CCO)CCN(c2ncccn2)C1 (configuration not stated)	-4.15%	–	–
Cc1nsc(NC(=O)N2CCC(C(=O)N3CCCC3)CC2)n1	–	–	inactive
CN1C[C@@H](NC(=O)COc2ccccc2)C[C@H]1c1nc(-c2ccc3c(c2)OCO3)no1	–	100 µM (active)	–
COCCNC(=O)[C@@H]1C[C@H](Oc2ccccc2)CN1C(=O)c1ccccn1	-0.692%	–	–
COc1ccc(C)cc1NC(=O)Cn1nc2n(c1=O)CCCC2	1.29%	–	–
O=c1[nH]c(C2CCN(Cc3ccc(F)cc3)CC2)nn1Cc1ccccc1	-21.8%	–	–
COC(=O)c1cccc2nc([C@H]3CCN(Cc4ccccc4)C3)oc12	–	79.4 µM (active)	–
COc1ccc(-c2cccc(C(=O)NC3CC3)c2)nn1	-19.7% [at 172 µM]	–	–
CC1CCN(C(=O)CCNc2c(-c3ccc(F)cc3)nc3cnccn23)CC1	-22.5%	–	–
Cn1nccc1CN1CCC(N2Cc3ccccc3C2=O)CC1	2.3%	–	–
Cn1ncc2c(C(=O)NCc3ccc(F)cc3)cc(-c3cccc(C(F)(F)F)c3)nc21	-13.2%	–	–
Cn1ccc(Nc2nccc3c(=O)cc(-c4ccccn4)oc23)n1	-16.5% [at 172 µM]	–	–
O=C(c1ccc(Cn2cccn2)o1)N1CCn2nc(C(O)CO)cc2C1 (configuration not stated)	3.08%	–	–
O=C(COc1ccc(NC(=O)C2CC2)cn1)NCc1ccc(F)cc1F	3.7%	–	–
CC(C)(C)c1nc(C(=O)N2CCOCC2)n2ccccc12	-9.1% [at 172 µM]	–	–
CC(=O)N1CCc2ccc(C(=O)N3CCCCCC3)cc21	-7.22%	–	–
O=C(c1ccccc1F)N1CCC(c2nn(-c3ccc(F)cc3)c(=O)[nH]2)CC1	-24.9%	–	–
FC(F)(F)c1ccc(CN2CCn3c(nnc3-c3ccccc3)C2)cc1	–	89.1 µM (active)	–
CCn1cc(C(=O)N2C[C@@H](COCC3CC3)[C@H](c3ccccn3)C2)cn1	-23.9%	–	–

SMILES	activity change, negative = cytotoxicity	Potency	outcome
O=C(NCc1ccccc1Cl)c1cn2cc(-c3ccc(C(F)(F)F)cc3)sc2n1	-12.3%	–	–
O=C(C1CC1)N1CCC2(CC1)C(=O)NCN2Cc1ccc(Cl)cc1	-22.5%	–	–
O=C1Nc2cnccc2C2(CCN(C(=O)c3ccccc3F)C2)O1 (configuration not stated)	-11.1% [at 172 µM]	–	–
CCOc1ccccc1CN1CCC2(CCN(C(=O)c3cccc(Cl)c3)CC2)Oc2ccccc21	-12.9%	–	–
COc1ccc(CN2CCC3(Cc4ccccc4CNC3=O)C2)cc1OC (configuration not stated)	-18.4%	–	–
CC(Cn1cncn1)Nc1nc(-c2ccncc2)nc2c1cnn2C (configuration not stated)	0.89%	–	–
Fc1ccc(Nc2nc(-c3ccccc3F)no2)cc1	–	39.8 µM (active)	–
CC1(C(=O)NCc2ccc3c(c2)OCO3)CCc2cnc(NCc3ccccc3)nc21 (configuration not stated)	–	70.8 µM (active)	–
COc1ccc(-n2nc(C)c([C@@H]3C=C[C@@H](NC(=O)Nc4ccccc4)C3)c2C)cc1	–	50.1 µM (active)	–
Cn1cccc1C(=O)N1CC[C@@H]2NC(=O)[C@H]3C[C@H](NC(=O)C4CC4)CN3C(=O)[C@H]21	–	–	inactive [at 172 µM]
CCCNC(=O)C(NC(=O)c1cccc(C)c1)C1CCN(C(=O)CCc2ccccc2)CC1 (configuration not stated)	-7.6%	–	–
CNC(=O)[C@@H]1CN(C(=O)Cn2c(=O)oc3ccccc32)C[C@H]1c1n[nH]c(C)n1	3.76%	–	–
COC(=O)COc1cccn2c(=O)c(-c3cc(C)n(-c4ccc(C)cc4C)n3)c(C)nc12	-13.2%	–	–
COCC1CN(C(C)=O)CC12CCN(Cc1cccc(C#N)c1)CC2 (configuration not stated)	0.069%	–	–
Cn1ncc2c(C(=O)NCc3ccc(C(F)(F)F)cc3)cc(C3C=C(C(F)(F)F)C=CC3)nc21 (configuration not stated)	-19.9%	–	–
O=C(Nc1ccc(F)cc1)c1ccc2nc(-c3cccnc3)oc2c1	-10.8% [at 172 µM]	–	–
CC1=C[C@@H](CNC2CC2)[C@H](C(C)C)C[C@H]1Cc1nnc(-c2ccc(C)cc2)o1	–	50.1 µM (active)	–
NS(=O)(=O)c1ccc(F)c(C(=O)NCc2noc(-c3ccco3)n2)c1	-23.5%	–	–
CN(C)C(=O)c1nc(-c2cccnc2)c2ccccn12	1.69% [at 172 µM]	–	–
CCN(CC)C(=O)N1CCCC(c2nc(CCOCC3CCOCC3)no2)C1 (configuration not stated)	-24%	–	–
O=C(c1ccc2c(c1)N(C(=O)c1ccccc1)CC2)N1CCN(c2ccc(Cl)cc2)CC1	–	31.6 µM (active)	–
COCCn1ncc(N2CCCC(CC(=O)Nc3ccc(C)cc3)C2)cc1=O (configuration not stated)	12.4%	–	–
COc1ccc(CN2CCc3ncc(C(=O)NCCOc4ccccc4)n3CC2)cn1	-25.6% [at 172 µM]	–	–
